Screen size: about 1,100 compounds; about 760 (69%) were called active. How the calls were made is not given here. So high a share suggests a set chosen from earlier hits. The list shows a part of the results.

As a reminder, the inhibition is the change of the read-out against control, counted positive when it falls.

The test can be described thus: M. tuberculosis growth inhibition, HTS (AID 1259417).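 Further: bacteria grown with compound for 5 days at 37 °C.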 The conditions noted are these: stronger effect = higher value, concentration not given here.
The mark [1] stands for this setting: M. tuberculosis DsRed fluorescence growth inhibition.
Setting [2] is: M. tuberculosis growth inhibition.

For the compound `CC(C)Cc1cc(C(=O)Nc2c(F)cc(F)cc2Br)no1`, the inhibition was 22.3% (active) under setting [1] and 57.6% under setting [2].
The corresponding values for `c1ccc(-c2nc(NCCCn3ccnc3)c3oc4ccccc4c3n2)cc1` are 98.9% (active) and 99.5%.
The like results for `Cc1cccc(OCC(O)CN2CCN(C(c3ccccc3)c3ccccc3)CC2)c1C` (centres undefined) were, in that order, -6.14% (inactive) and -29.9%.
The like results for `CCOCCOC(=O)COc1ccc2c(-c3ccccc3)cc(=O)oc2c1` were, in that order, 64% (active) and 89%.
In the case of `COc1cc(Br)cc2cc(C(=O)Nc3cccc(C(F)(F)F)c3)c(=O)oc12`, the inhibition reads like this: under setting [1], 10.9% (inactive); under setting [2], 29.4%.
The corresponding values for `COc1cccc(-c2nnc(NC(=O)C=Cc3cccs3)o2)c1` are -4.21% (inactive) and 4.98%.
The like results for `C=CCOC(=O)COc1ccc2cc(-c3ccc(OC)cc3)c(=O)oc2c1` were, in that order, 97.2% (active) and 98.4%.
In the case of `Cc1ccc(-c2nc(NC(=O)CO)cs2)cc1`, the inhibition under setting [1] was 99.1% (active) and the inhibition under setting [2] is 100%.
The like results for `NC(=O)c1c(NC(=O)c2ccc(COc3ccccc3Cl)cc2)sc2c1CCCC2` were, in that order, -7.68% (inactive) and -40%.
On to `Cc1ccc(-c2nsc(SCC(=O)Nc3ccc4c(c3)OCO4)n2)cc1`, for which the inhibition is, setting by setting: under setting [1], 9.75% (inactive); under setting [2], 1.51%.
The like results for `O=C(C=Cc1cccc(C(F)(F)F)c1)Nc1cccc(Br)c1` were, in that order, 9.1% (inactive) and 9.88%.
The corresponding values for `Cc1ccc(Cl)cc1N1CCN(CC(O)COc2ccc(C(=O)c3ccccc3)cc2)CC1` (centres undefined) are 16.7% (inactive) and 1.47%.
The corresponding values for `CCOC(=O)COc1ccc(C(=O)Nc2ccc(F)cc2)cc1` are 20.5% (active) and 42.4%.
Turning to `Nc1ncnc(Sc2nc3ccccc3s2)c1[N+](=O)[O-]`, the inhibition under setting [1] was 100% (active) and the inhibition under setting [2] turned out to be 99.4%.
The like results for `CCOc1ccc(NC(=O)CSc2nnc(Cc3ccc(OC)cc3)o2)cc1` were, in that order, 3.01% (inactive) and 2.07%.
`Cc1ccc(-c2nc3c(cnn3-c3ccccc3)c(=O)o2)cc1`: the inhibition reads like this: under setting [1], 4.19% (inactive); under setting [2], -0.344%.
The corresponding values for `CCOC(=O)COc1ccc2c(C)c(CC(=O)OC)c(=O)oc2c1` are 11.2% (active) and 54.4%.
In the case of `CCc1cccc2sc(N(CCCn3ccnc3)C(=O)C=Cc3cccs3)nc12`, the inhibition is 97.8% (active) under setting [1] and 99.1% under setting [2].
The corresponding values for `COc1ccc(-c2nsc(SCC(=O)NCc3ccco3)n2)cc1` are 93.1% (active) and 66.6%.
The corresponding values for `CC1CC(C)CN(C(=O)Nc2ccc(Cl)c(Cl)c2)C1` (centres undefined) are 9.98% (inactive) and 2.73%.
The like results for `O=C(NC(=S)N1CCc2ccccc21)c1ccccc1` were, in that order, 20.8% (inactive) and 20.4%.
Consider `CCOC(=O)c1c(NC(=S)NC2CCN(Cc3ccccc3)CC2)sc(C)c1-c1ccccc1`, for which the inhibition under setting [1] was 21.1% (inactive) and the inhibition under setting [2] is -12.2%.
In the case of `COc1ccc(Nc2nc(-c3ccccn3)cs2)c(OC)c1`, the inhibition runs as follows: under setting [1], 92.1% (active); under setting [2], 83.9%.
As for `O=C(Nc1ccc(N2CCN(Cc3ccccc3F)CC2)cc1)c1ccc([N+](=O)[O-])o1`, the inhibition is, setting by setting: under setting [1], 100% (active); under setting [2], 99.7%.
On to `Cc1ccc(CN=c2c([N+](=O)[O-])nn(-c3cccc(Cl)c3)n2O)cc1`, for which the inhibition is 99.8% (active) under setting [1] and 100% under setting [2].
The like results for `O=C(Nc1nnc(-c2ccc3c(c2)CCCC3)o1)c1ccc(Cl)cc1Cl` were, in that order, -1.63% (inactive) and -9.7%.
With `COC(=O)COc1ccc(C=C(C#N)c2nc3ccccc3[nH]2)cc1`, the inhibition by setting is: under setting [1], 59.4% (active); under setting [2], 79.9%.
The like results for `CCn1cc(C(=O)O)c(=O)c2cc(F)c(N3CCN(C)CC3)cc21` were, in that order, 94.8% (active) and 94.2%.
The like results for `C=CCc1cc(C)ccc1OCCCCn1ccnc1` were, in that order, 99.4% (active) and 100%.
The corresponding values for `Cc1ccc(-c2ccc(C=CC(=O)c3ccco3)o2)cc1` are 9.38% (inactive) and 20.8%.
Take `COc1ccccc1-c1cnn2c(Nc3cccc(Cl)c3)cc(C)nc12`: the inhibition is 32.5% (active) under setting [1] and 72.2% under setting [2].
The like results for `CC(=O)c1ccc(NCCC(=O)c2ccco2)cc1` were, in that order, 17.6% (active) and 59.4%.
The corresponding values for `COC(=O)c1ccc(COC(=O)c2ccccc2Cl)cc1` are 0.593% (inactive) and 15.3%.
With `CC(C)(C)c1ccc(C(=O)N2N=C(c3ccccc3)CC2(O)C(F)(F)F)cc1` (centres undefined), the inhibition runs as follows: under setting [1], 2.12% (inactive); under setting [2], -7.59%.
The like results for `O=C(CSc1ccc(Br)cc1)Nc1ccccc1F` were, in that order, 1.79% (active) and 46.4%.
In the case of `COC(=O)c1c(NC(=O)c2c(F)cccc2F)sc2c1CCC(C(C)(C)C)C2` (centres undefined), the inhibition by setting is: under setting [1], 0.929% (inactive); under setting [2], -6.55%.
The like results for `CCOC(=O)C(C)Sc1nnc(NC(=O)c2ccc(C)c([N+](=O)[O-])c2)s1` (centres undefined) were, in that order, -5.3% (inactive) and 0.339%.
The like results for `O=C(Nc1nnc(-c2ccc(Br)cc2)o1)c1cc(Cl)sc1Cl` were, in that order, 8.56% (inactive) and 28.1%.
The corresponding values for `CCC(=O)Oc1cccc2ccc(C=Cc3ccccc3F)nc12` are 92.1% (active) and 87.6%.
As for `COc1cc(OC)cc(C(=O)NC(=S)N2CCCCCC2)c1`, the inhibition by setting is: under setting [1], 3.24% (inactive); under setting [2], -3.75%.
Turning to `NC(CC(=O)c1ccc(Cl)cc1Cl)C(Cl)(Cl)Cl` (centres undefined), the inhibition under setting [1] is 99.7% (active) and the inhibition under setting [2] stood at 99.4%.
Take `CC(=O)OCCNc1cc(SCc2ccco2)c2nonc2c1[N+](=O)[O-]`: the inhibition reads like this: under setting [1], 14.7% (inactive); under setting [2], 11.3%.
The corresponding values for `O=C(C=Cc1cccs1)N1CCN(Cc2ccc3c(c2)OCO3)CC1` are 99.4% (active) and 100%.
The corresponding values for `N#Cc1cc2c(ccc3ccccc32)oc1=O` are 17.3% (active) and 55.9%.
The corresponding values for `Cc1ccc(C)c(-c2nnc(NC(=O)c3cc(Cl)sc3Cl)o2)c1` are 99.2% (active) and 96.3%.
`O=C(C[n+]1cc(-c2ccc(Cl)c(Cl)c2)n2c1CCC2)N1c2ccccc2Sc2ccccc21`: the inhibition is, setting by setting: under setting [1], 37.7% (active); under setting [2], 43.1%.
The corresponding values for `CCCC(=O)Nc1nnc(-c2ccc(C)cc2C)o1` are 2.17% (inactive) and 26.4%.
The corresponding values for `COC(=O)COc1cccc(NC(=O)c2cccc(C)c2)c1` are 14.1% (active) and 40.2%.
The corresponding values for `CCOC(=O)COc1ccc2c(=O)c(-c3ccc(OC)c(OC)c3)c(C(=O)OCC)oc2c1` are 34.4% (active) and 64.4%.
On to `Cc1c(OC(=O)c2ccccc2Cl)ccc2c1CCCC2`, for which the inhibition by setting is: under setting [1], 7.92% (inactive); under setting [2], 16.4%.
Take `CSc1ncc(C(=O)Nc2cccc(C(F)(F)F)c2)cn1`: the inhibition was 12.9% (inactive) under setting [1] and 15.6% under setting [2].
The like results for `COc1ccccc1-c1coc2cc(OCC(=O)OCc3ccccc3)ccc2c1=O` were, in that order, 36.9% (active) and 64.7%.
`O=C(Nc1nnc(-c2ccc3c(c2)CCCC3)o1)c1ccc([N+](=O)[O-])s1`: the inhibition is 79% (active) under setting [1] and 93.9% under setting [2].
The like results for `CCOC(=O)c1sc(NC(=O)NC2CCCCC2)cc1C` were, in that order, 100% (active) and 96.2%.
The like results for `NC(=O)c1c(NC(=O)c2cccc(F)c2)sc2c1CCC2` were, in that order, -2.04% (inactive) and -14.1%.
The like results for `CSc1cccc(-c2nnc(NC(=O)c3ccc([N+](=O)[O-])s3)o2)c1` were, in that order, 13% (active) and 56.8%.
With `Cc1ccccc1C(=O)Nc1nnc(-c2ccc(Cl)cc2)o1`, the inhibition under setting [1] was 83.5% (active) and the inhibition under setting [2] stood at 90.7%.

The values above are taken from PubChem BioAssay AID1259417 (TB Discovery Research, Infectious Disease Research Institute, 2018).
